Assay results published in PubChem BioAssay (NCI).
About 79,000 compounds went through this panel and 15% of them were active in at least one assay; those are over-represented in the sample as a whole. Calls of active or inactive are those of the source. Rule as the data show it: active = growth inhibition above about 70%; inactive = the rest.

Tests used:
[1] = NCI Yeast Anticancer Drug Screen. Data for the rad14 strain (AID 159);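 also: 0% = growth of vehicle-treated control cultures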; details: S. cerevisiae rad14 strain growth inhibition, stronger effect = higher value
Outline: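 Yeast cells carrying a defined DNA-repair defect were exposed to compounds, and growth inhibition was calculated relative to vehicle-treated control cultures.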

[2] = NCI Yeast Anticancer Drug Screen. Data for the sgs1 mgt1 strain (AID 161);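 also: 0% = growth of cultures given vehicle only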; details: S. cerevisiae sgs1 mgt1 strain, stronger effect = higher value
Outline: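 Yeast cells carrying a defined DNA-repair defect were exposed to test compounds. Growth inhibition was measured relative to vehicle-treated controls.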

[3] = NCI Yeast Anticancer Drug Screen. Data for the CLN2oe strain (AID 163);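 also: 0% = growth of vehicle-only control cultures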; details: S. cerevisiae CLN2oe strain, stronger effect = higher value
Outline: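 Cells of an engineered yeast line with disturbed cell-cycle regulation are treated with compound. Inhibition of growth is then calculated relative to the vehicle-treated reference.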

[4] = NCI Yeast Anticancer Drug Screen. Data for the cln2 rad14 strain (AID 165);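 also: 0% = growth equal to vehicle treated cultures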; details: S. cerevisiae cln2 rad14 strain, stronger effect = higher value
Outline: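 Strain: cln2 rad14 yeast, altered in cell cycle control and DNA damage repair. Read-out: growth inhibition vs vehicle.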

[5] = NCI Yeast Anticancer Drug Screen. Data for the bub3 strain (AID 167); details: S. cerevisiae bub3 mutant strain, stronger effect = higher value
Outline: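 Compounds were applied to a genetically altered yeast strain carrying a cell-cycle control defect. Growth inhibition was scored against vehicle-treated controls.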

[6] = NCI Yeast Anticancer Drug Screen. Data for the wt2 strain (AID 169);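 also: 0% = growth of vehicle-treated yeast cultures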; details: S. cerevisiae wt2 strain growth inhibition, stronger effect = higher value
Outline: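 Growth of compound-treated yeast is measured and expressed as inhibition relative to vehicle-only controls.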

[7] = NCI Yeast Anticancer Drug Screen. Data for the mlh1 strain (AID 171);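 also: 0% = growth of vehicle-treated control cultures of the same strain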; details: S. cerevisiae mlh1 strain growth inhibition, stronger effect = higher value
Outline: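 Test agents were incubated with yeast bearing a defined DNA damage repair or cell cycle control alteration; values are growth inhibition normalised to vehicle-treated cultures.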

[8] = NCI Yeast Anticancer Drug Screen. Data for the sgs1 strain (AID 173);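 also: 0% = growth of vehicle-only control cultures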; details: S. cerevisiae sgs1 mutant, stronger effect = higher value
Outline: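 Strain with an altered DNA repair or cell cycle pathway exposed to compound. Growth then measured. Value = inhibition versus vehicle control.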

[9] = NCI Yeast Anticancer Drug Screen. Data for the mlh1 rad18 strain (AID 175); details: S. cerevisiae mlh1 rad18 strain growth inhibition, stronger effect = higher value
Outline: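 A repair-deficient yeast strain is exposed to test compound, and growth is scored relative to vehicle-treated controls.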

[10] = NCI Yeast Anticancer Drug Screen. Data for the rad18 strain (AID 177); details: S. cerevisiae rad18 mutant growth inhibition, stronger effect = higher value
Outline: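 DNA-repair-defective yeast; compound treatment; growth inhibition scored against vehicle.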

[11] = at 5.0 µM (retest, dose inferred, filed as 0.5)
[12] = at 50.0 µM (retest, dose inferred, filed as 5.0)

Measured: growth inhibition

C=C(Cl)COC(=O)Nc1cccc(Cl)c1
active: [1]; at 100.0 µM 97% | [3]; at 100.0 µM 94% | [5]; at 100.0 µM 92% | [6]; at 100.0 µM 98% | [7]; at 100.0 µM 97% | [8]; at 100.0 µM 97% | [9]; [12] 80% | [9]; at 50.0 µM 82.5% | [10]; at 100.0 µM 94%
inactive: [1]; at 11.0 µM 4% | [1]; at 33.0 µM 39% | [2]; [11] -14% | [2]; [12] 47% | [2]; at 50.0 µM 45% | [3]; at 1.2 µM 0% | [3]; at 3.7 µM -5% | [3]; at 11.0 µM -10% | [3]; at 33.0 µM 3% | [4]; [11] 19% | [4]; [12] 16% | [4]; at 50.0 µM 25.1% | [5]; at 1.2 µM -17% | [5]; at 3.7 µM -17% | [5]; [11] -25% | [5]; at 11.0 µM -8% | [5]; at 33.0 µM 9% | [5]; [12] 18% | [5]; at 50.0 µM 34.4% | [6]; at 1.2 µM -3% | [6]; at 3.7 µM -1% | [6]; at 11.0 µM 1% | [6]; at 33.0 µM 39% | [7]; at 1.2 µM -6% | [7]; at 3.7 µM -1% | [7]; at 11.0 µM 1% | [7]; at 33.0 µM 36% | [8]; at 1.2 µM 0% | [8]; at 3.7 µM 3% | [8]; at 11.0 µM 13% | [8]; at 33.0 µM 63% | [9]; [11] -13% | [10]; at 1.2 µM -1% | [10]; at 3.7 µM -2% | [10]; at 11.0 µM 8% | [10]; at 33.0 µM 55%
